The panel holds about 79,000 compounds, 15% with a hit somewhere; the sample as a whole holds those more often. Rule as the data show it: active = growth inhibition above about 70%; inactive = the rest.
Assays:
[1] = NCI Yeast Anticancer Drug Screen. Data for the rad50 strain (AID 155);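 also: 0% = growth of vehicle-only cultures of the same strain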; conditions: S. cerevisiae rad50 strain growth inhibition; at 50.0 µM; active compounds read high
Outline: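 Compounds were tested on a yeast strain with an engineered DNA damage repair alteration; the reported value is growth inhibition normalised to vehicle treatment.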

[2] = NCI Yeast Anticancer Drug Screen. Data for the mec2-1 strain (AID 157); conditions: S. cerevisiae mec2-1 strain, at 50.0 µM, active compounds read high
Outline: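 mec2-1 yeast strain, carrying an alteration in DNA damage repair or cell cycle control, was exposed to compounds; growth inhibition was measured relative to vehicle-treated controls.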

[3] = NCI Yeast Anticancer Drug Screen. Data for the sgs1 mgt1 strain (AID 161);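 also: 0% = growth of cultures given vehicle only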; conditions: S. cerevisiae sgs1 mgt1 strain, at 50.0 µM, active compounds read high
Outline: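 Compounds are added to genetically altered yeast, and growth is compared with cultures given vehicle alone to give percent inhibition.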

[4] = NCI Yeast Anticancer Drug Screen. Data for the cln2 rad14 strain (AID 165);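 also: 0% = growth equal to vehicle treated cultures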; conditions: S. cerevisiae cln2 rad14 strain, at 50.0 µM, active compounds read high
Outline: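 Yeast carrying cln2 and rad14 alterations (cell cycle control and DNA damage repair) were exposed to compounds. Growth inhibition was measured against vehicle-treated controls.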

[5] = NCI Yeast Anticancer Drug Screen. Data for the bub3 strain (AID 167); conditions: S. cerevisiae bub3 mutant strain, at 50.0 µM, active compounds read high
Outline: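 Growth of a checkpoint-deficient yeast mutant is measured after compound exposure. Values represent inhibition relative to vehicle.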

[6] = NCI Yeast Anticancer Drug Screen. Data for the mlh1 rad18 strain (AID 175); conditions: S. cerevisiae mlh1 rad18 strain growth inhibition; at 50.0 µM; active compounds read high
Outline: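 Growth inhibition of the yeast strain was measured after compound exposure and expressed relative to vehicle-treated controls. The strain carries defined defects in DNA damage repair.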

Measured: growth inhibition

Cc1nc(N)c(-c2ccccc2)s1
inactive: [1] 18.1% | [2] -15.9% | [3] 7.2% | [4] -11.2% | [5] -7.85% | [6] 11.9%

CC1(C)CC2(C)CC1CC2O (stereo unspecified)
inactive: [1] 3.5% | [2] 9.6% | [3] -1.95% | [4] 14.8% | [5] 3.85% | [6] -25.4%

NC(=O)NC(=O)c1ccccc1
inactive: [1] -10.4% | [2] -15.2% | [3] -10.2% | [4] -9.25% | [5] 3.55% | [6] -7.55%

O=S(=O)(c1ccccc1)c1ccc(CI)cc1
inactive: [1] 15.8% | [2] 19.9% | [3] 5.05% | [4] 17.4% | [5] 13.7% | [6] 9.05%

O=C(O)c1ccc2ccccc2c1C(=O)O
inactive: [1] 6.4% | [2] -1.6% | [3] 0.25% | [4] -6.55% | [5] -2.2% | [6] -1.7%

CCOC(=O)C(CCC#N)(NC(C)=O)C(=O)OCC
inactive: [1] 1.4% | [2] -2.35% | [3] 7.4% | [4] -25.3% | [5] 1.7% | [6] -20.9%

O=C(Cc1cccc(CC(=O)c2ccccc2)n1)c1ccccc1
inactive: [1] 9.25% | [2] -4.75% | [3] 18.5% | [4] -52.2% | [5] -43% | [6] 10.4%

CCOC(=O)CCc1c(C)c2c(OC(C)=O)cc(OC(C)=O)cc2oc1=O
inactive: [1] 31.6% | [2] 0.9% | [3] 17.4% | [4] 13.4% | [5] -1.05% | [6] 2.4%

CCOC(=O)NC(=O)c1cn(CCCCCOC(=O)NCCCCCCNC(=O)OCCCCCn2cc(C(=O)NC(=O)OCC)c(=O)[nH]c2=O)c(=O)[nH]c1=O
inactive: [1] 20.6% | [2] 13.2% | [3] 12.6% | [4] 21.9% | [5] 6.7% | [6] 24.1%

O=NN(CCCl)C(=O)Oc1ccc2ccccc2c1
inactive: [1] 29.4% | [2] -9.35% | [3] 16.1% | [4] -24.8% | [5] 6.2% | [6] -0.5%

c1ccc(-c2n[nH]c3c2CCCc2ccccc2-3)cc1
inactive: [1] 4.7% | [2] -9.7% | [3] 7.35% | [4] -12% | [5] 3.3% | [6] 25.4%

N#CC(=Nc1ccc2ccccc2c1)C1=C(O)c2ccccc2C1=O
inactive: [1] 15.8% | [2] -3.2% | [3] 0.2% | [4] -30.4% | [5] 10.2% | [6] 11.8%

O=Cc1ccc(OCCCOc2ccc([N+](=O)[O-])cc2)cc1
inactive: [1] -5.1% | [2] 1.6% | [3] 11.3% | [4] -12.1% | [5] 33.1% | [6] 42%

COc1ccc(/C=c2\sc3n(c2=O)C(N)=C(C#N)C(c2ccc(OC)cc2)C=3c2nc3ccccc3[nH]2)cc1 (stereo unspecified)
inactive: [1] 18.1% | [2] -13.2% | [3] 9.95% | [4] -16.1% | [5] 8.95% | [6] 11.3%

CN(C)c1ccccc1CCO
inactive: [1] -4.2% | [2] -33.5% | [3] -6.7% | [4] -0.4% | [5] -3.65% | [6] 3.35%

O=C(Cc1ccccc1)N/N=C(\C1=Nc2ccc([N+](=O)[O-])cc2NC1O)C(O)c1ccc([N+](=O)[O-])cc1 (stereo unspecified)
inactive: [1] 10% | [2] 9.6% | [3] 1.7% | [4] 18.2% | [5] 20.6% | [6] 18.2%

O=C1C2C(C(=O)N1c1ccccc1)C1(c3ccccc3)CCC2(C(=O)c2ccccc2)O1 (stereo unspecified)
inactive: [1] 56.4% | [2] -14.3% | [3] 39.6% | [4] -16.4% | [5] 9.05% | [6] 23.4%

CC(=O)NCc1cc2c3c(c1)CCCN3CCC2
inactive: [1] 6% | [2] -7.15% | [3] 4.15% | [4] -32.5% | [5] 0.1% | [6] -4.8%

NC(Cc1ccccc1F)C(=O)O (stereo unspecified)
inactive: [1] 5.95% | [2] -18.6% | [3] 5.4% | [4] 13.6% | [5] 4.9% | [6] 11.2%

CC1CC=C2C=C(Cl)C=CC2(C)C1C (stereo unspecified)
inactive: [1] 1.8% | [2] 3.55% | [3] -2.85% | [4] -9.2% | [5] 9% | [6] -1.85%

COC(=O)C(C)(NC(=O)C(CC(=O)OC(C)(C)C)NC(=O)OC(C)(C)C)c1ccccc1 (stereo unspecified)
inactive: [1] 41.5% | [2] 16% | [3] 46.5% | [4] 35.8% | [5] 36.7% | [6] 36%
